Source: PubChem BioAssay (Broad Institute)
TRPM1 prom inh: inhibitors of MITF-driven TRPM1 promoter in melanoma cells. 330,000 compounds, 0.83% hits. SK-MEL-5 TRPM1 promoter luciferase, 24 h. inhibition, % at 12.5 µM;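 active means mean inhibition across replicates of 60% or more, whatever share of single replicates reaches that level; inconclusive means some that reach 60%, reason not given; inactive means mean inhibition across replicates below 60%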
Wnt bcat act: activators of Wnt/beta-catenin signaling | activation, % at 9.35 µM | 300,000 compounds, 1.2% hits | Wnt/beta-catenin reporter cell assay, activator, plate reader | AID 743398; in the data active means activation above about 30%, passing the limit was not always enough; inconclusive means no clear call, values can overlap the other calls;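 further: 0% = neutral control wells and 100% = positive control wells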
C2C12 statin: protects C2C12 myotubes from simvastatin toxicity | rescue of ATP level, % at 7.49 µM | 330,000 compounds, 0.78% hits | ATP luminescence, 48 h; scaled: DMSO 0, geranylgeraniol control 100;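 active means mean ATP rescue above about 67%, or every replicate alone reaching that limit, limit read from the data, passing the limit was not always enough; inconclusive means no clear call, values can overlap the other calls; inactive means mean under the limit and some replicate under it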;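 further: myotubes were challenged with 10 µM simvastatin during compound exposure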
EBV LMP1 NFkB: inhibitors of Epstein-Barr LMP1-induced NF-kappaB reporter | LMP1-induced NF-kappaB luciferase reporter cells, luminescence | inhibition, % at 12.5 µM | 350,000 compounds, 0.69% hits; in the data active means inhibition above about 41%; inconclusive means no clear call, values can overlap the other calls;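 further: 0% = neutral control wells and 100% = reference inhibitor control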
esBAF inh: inhibitors of esBAF chromatin remodeling in mouse ES cells; 350,000 compounds, 2% hits; Bmi1-luciferase knock-in reporter, 24 h; 100% = twice the neutral-well signal; reporter increase, % at 12.5 µM; in the data active means activation above about 40%; inconclusive means no clear call, values can overlap the other calls;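 further: 0% = median of the plate's neutral control wells and 100% = double that signal; a rise in the Bmi1 reporter signal indicates esBAF inhibition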
MITF act: MITF TRPM1 promoter activation in melanoma cells; 300,000 compounds, 0.75% hits; activation, % at 12.5 µM; SK-MEL-5 TRPM1-promoter luciferase, 24 h; % of positive control, neutral wells = 0;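 active means mean activation of at least 80% with every replicate also reaching 80%; inconclusive means mean reaches 80% but some replicate falls short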;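 further: 0% = neutral control wells and 100% = parthenolide positive control wells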
Active calls of the source: *; u = inconclusive; x = not tested or not shown. A selection: hits, their analogues and other compounds. The true share with any hit is near 4%.

SMILES	TRPM1 prom inh	Wnt bcat act	C2C12 statin	EBV LMP1 NFkB	esBAF inh	MITF act
COc1ccc(/C=N/Nc2nnc(C)n2N)cc1OC(C)=O	2.0	5.8	9.5	-3.7	-3.6	x
COc1ccc(N/C(C)=C/C(=O)c2ccccc2)cc1	-116.2	24.2	x	-28.9	x	120.2*
O=C(/C=C/Nc1ccc(F)cc1Br)c1ccccc1	57.6	x	-6.5	48.4*	-53.3	-57.5
Fc1ccc(NC(=S)NNc2ncc(C(F)(F)F)cc2Cl)c(F)c1	u	-5.3	x	45.1*	x	-61.5
O=C(NCc1cccs1)c1cc2c(s1)CS(=O)(=O)C2	9.0	-1.2	x	-2.6	x	0.0
COc1ccccc1CNC(=O)C1(NC(=O)Nc2ccc(C)cc2)CCCCC1	-3.9	-1.2	6.1	-1.8	4.0	2.0
C=CCOc1ccc(/C(O)=C2/C(=O)C(=O)N(CCN3CCOCC3)C2c2ccc(C)cc2)cc1 (stereo not drawn)	12.0	-7.3	4.4	3.0	4.4	x
Clc1ccc(-c2cc3nc(NCc4cccc(Cl)c4)ccn3n2)cc1	x	5.7	-4.2	x	76.2*	x
COC(=O)Cn1c(=NC(=O)c2ccc(Cl)s2)sc2cc(C)ccc21	-87.1	x	0.5	-19.9	26.6	85.1*
COc1ccc(Br)cc1/C=N/NC(=O)C(c1ccncc1)N1CCOCC1 (stereo not drawn)	-10.5	-1.1	9.0	-8.5	-0.7	9.0
CC(C)N1CC(COc2ccc(Br)cc2)OC1=O (stereo not drawn)	-14.7	-1.2	-18.8	-1.0	6.5	19.8
Cc1ccc(C)c(N=Nc2nc3ccccc3n2C)c1	-0.8	x	-21.3	-29.9	41.4*	0.2
CCC(=O)Nc1ccc(NC(=O)c2cc3ccccc3o2)c(OC)c1	-45.4	-1.8	-9.1	-21.5	42.7*	x
O=c1c2ccccc2ncn1CCCOc1ccccc1[N+](=O)[O-]	-68.7	21.6	-9.9	-17.2	61.5*	65.3
C=CCc1cccc2cc(C(=O)NC3=C(C#N)CCC3)c(=O)oc12	2.1	x	6.7	-9.9	-2.2	-4.8
CC(C)(C)c1ccc(C(=O)N/N=C/c2cccc(Cl)c2)cc1	-45.3	u	-7.2	-24.8	53.9*	x
Cc1cc(NC(=O)c2ccc(-c3ccccc3F)o2)no1	-35.9	25.0	x	-26.9	x	40.8
CCN(C)c1ccc(/C=N\n2nnnc2N)cc1	-21.1	x	x	-3.3	x	27.8
Cc1cc(C)c2nc(N3CCCC(C(=O)NCCN4CCOCC4)C3)sc2c1 (stereo not drawn)	-11.9	13.1	4.2	-25.4	67.5*	14.5
O=C(CSC1=NCCS1)Nc1ccc(F)cc1	12.6	-0.8	x	7.1	x	-8.4
Cc1nc(C)c(-c2ccc(SCc3ccccc3F)nn2)s1	-72.4	10.2	4.8	-22.4	69.5*	76.5
COc1ccc(C2=NN(C(=O)c3cccs3)C(c3ccccc3O)C2)cc1 (stereo not drawn)	-12.8	1.1	x	-3.7	x	16.2
Cc1nn2c(N)c(-c3ccccc3)cnc2c1-c1ccccc1	-70.6	-0.7	-15.7	-33.1	50.1*	x
Cc1cc(C)nc(-n2nc(C)c3c(C(F)F)cc(C)nc32)n1	-3.8	-1.3	115.2*	-6.8	-7.9	u
Cc1ccccc1Nc1sc(C(=O)Nc2cccc(Cl)c2)c(N)c1C(N)=O	-10.3	51.5*	x	3.4	x	16.5
SMILES	TRPM1 prom inh	Wnt bcat act	C2C12 statin	EBV LMP1 NFkB	esBAF inh	MITF act
c1ccc(-c2cn3c(n2)SCC3)cc1	-48.5	-1.3	x	-5.1	24.4	50.5
O=C(CCCN1C(=O)/C(=C/c2ccccc2Cl)SC1=S)Nc1cccnc1	4.7	10.5	9.2	58.4*	-66.5	-3.0
Cc1ccc(NC(=O)C2CCN(S(=O)(=O)c3ccc4c(c3)NC(=O)C(C)S4)CC2)cc1Cl (stereo not drawn)	19.4	-0.1	-0.8	40.3*	-22.1	-16.7
Cn1c(=O)cc(OCCCC(=O)Nc2ccc3c(c2)OCCO3)c2ccccc21	1.5	63.9*	4.4	1.5	0.8	-2.1
Cc1cccc(/C=N/NC(=O)c2ccc(Br)cc2)c1	-55.5	x	1.4	-18.1	58.8*	62.0
O=C(/C=C/c1ccc(Cl)cc1)c1ccc([N+](=O)[O-])o1	98.1*	0.4	37.7	2.1	-73.1	-97.7
Cc1cccc(N/N=C/c2ccncc2)c1	-121.2	13.3	15.7	-19.4	37.2	129.1*
Cc1ccccc1NC(=O)C1CCCN(C(=O)Nc2ccc(F)cc2)C1 (stereo not drawn)	4.9	0.6	-3.0	5.1	-2.0	-4.5
CCCCCCOc1ccc(C(CC(N)=O)C(=O)O)cc1 (stereo not drawn)	-4.5	-1.0	107.2*	-15.8	-2.9	5.8
COc1ccc(Cl)cc1NC(=O)COC(C)=O	-1.7	-0.2	x	-16.3	x	5.3
CCc1ccc2c(c1)C(C)=CC(C)(C)N2	10.7	x	-2.3	-6.0	-3.4	-10.9
CCCCC#Cc1cncc(C(=O)N/N=C/c2ccccc2)c1	6.3	0.3	1.8	10.1	-5.3	-7.0
Cc1ccccc1OCC(=O)NCC(=O)N/N=C/c1ccc(Br)o1	-3.9	x	x	-0.2	x	4.2
O=C(c1cc(COc2c(F)cccc2F)on1)N1CCC(c2ccccc2F)C1 (stereo not drawn)	-49.1	u	-7.1	-10.2	23.0	49.6
CC1(C)CC(N2CCN(Cc3ccccc3)CC2)=CC(=[N+]2CCCCC2)C1	67.1*	-4.7	-85.4	14.5	-24.4	-65.5
COc1ccccc1C1=NOC(COC(=O)c2ccc(Br)cc2)C1 (stereo not drawn)	3.7	-12.4	-2.3	-1.2	-6.8	-0.4
COc1cccc(NC(=S)Nc2ccc(O)cc2)c1	-27.1	5.5	4.3	-1.1	21.8	27.9
Clc1ccc(OCCSc2ncccn2)cc1	-98.0	x	x	-37.2	x	99.5*
CCCCCCSc1ccc([C@H]2N[C@@](Cc3ccccc3)(C(=O)OC)[C@H]3C(=O)N(CC)C(=O)[C@@H]23)cc1	14.0	-11.8	-11.3	5.2	-3.1	-11.6
COc1ccc(C(NC(C)=O)c2ccc3cccnc3c2O)c(OC)c1 (stereo not drawn)	62.7*	x	21.6	58.6*	-55.3	-60.0
COc1cc(C(=O)N2CCN(C3=NS(=O)(=O)c4ccccc43)CC2)cc(OC)c1OC	x	x	1.4	1.8	-1.4	x
COc1cc(N=C2C(=O)N3c4c(cccc42)C(C)=CC3(C)C)cc(OC)c1	-1.2	-13.1	x	-6.4	x	2.6
COCc1nc(-c2ccc(-c3ccc(OC)cc3)nc2OC)no1	-17.6	20.1	-27.7	-18.2	35.2	23.5
Cc1cc(C)c(C)c(N=Nc2nc3ccccc3n2C)c1C	21.1	x	x	-5.5	x	-22.2
CC(=O)Nc1nc(-c2ccc3ccccc3c2)cs1	-94.9	48.2*	1.6	-50.9	30.6	94.4*
Cc1ccccc1NC(=S)N/N=C/C(C)c1ccccc1 (stereo not drawn)	2.2	-2.0	14.3	8.1	9.7	0.9
